Source: PubChem (several laboratories)
Anthrax LF prot – blocks Bacillus anthracis lethal factor protease; multiplex microsphere protease cleavage assay, LF; hit rate 0.12% among 360,000; inhibition, % at 10 µM; note: plate controls were buffer without enzyme for full effect and enzyme alone for no effect
BoNT-A LC inh2 – inhibitors of Botulinum neurotoxin A light chain protease | hit rate 0.17% among 360,000 | inhibition, % at 10 µM | multiplex microsphere protease substrate cleavage, flow cytometry; note: plate controls were buffer without enzyme for full effect and enzyme alone for no effect
Bead autofluor – counter-screen for toxin protease inhibitors: compound fluorescence | compound autofluorescence counterscreen, microsphere flow cytometry; stronger effect = higher value | fluorescence intensity (test concentration not listed) | hit rate 3.1% among 360,000 | AID 624483; in the data active = fluorescence intensity above about 16000; inconclusive = no clear call, values can overlap the other calls
MazF activator – increases E. coli MazEF RNase cleavage of RNA | activation, % at 20 µM | P0AE70 | FAM/BHQ RNA-DNA oligo cleavage fluorescence, 5 h | hit rate 0.32% among 350,000; in the data active = activation above about 50%
Target sequence (P0AE70 whole entry, looked up): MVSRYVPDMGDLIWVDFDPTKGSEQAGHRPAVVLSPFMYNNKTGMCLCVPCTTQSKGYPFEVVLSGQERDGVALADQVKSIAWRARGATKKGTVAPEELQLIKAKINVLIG
BoNT F protease – inhibitors of Botulinum neurotoxin F light chain protease. Multiplex microsphere protease cleavage assay, flow cytometry. inhibition, % at 10 µM. hit rate 0.22% among 360,000. AID 588497; in the data active = inhibition above about 35%, passing the limit was not always enough; inconclusive = no clear call, values can overlap the other calls; note: plate controls were buffer without enzyme for full effect and enzyme alone for no effect
DUSP3 inh – blocks human VHR1 dual specificity phosphatase; P51452; inhibition, % at 13.3 µM; recombinant VHR phosphatase, pNPP absorbance; hit rate 0.52% among 290,000; AID 1654; in the data active = inhibition above about 50%
Target sequence (P51452 whole entry, looked up): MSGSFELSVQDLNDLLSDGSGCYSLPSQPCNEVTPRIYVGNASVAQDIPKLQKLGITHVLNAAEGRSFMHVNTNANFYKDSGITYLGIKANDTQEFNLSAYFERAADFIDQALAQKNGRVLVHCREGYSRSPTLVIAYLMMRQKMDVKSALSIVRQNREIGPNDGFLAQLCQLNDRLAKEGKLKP
* marks the source's active call; other numbers are inactive results. Hits are enriched below; roughly 4% of the tested compounds scored in any of these assays. Cut-off read from the data, not from the text of the source, unless noted: active = inhibition above about 30%; inconclusive = no clear call, values can overlap the other calls; inactive = below that.

`C=C(C)CN1C(=O)C(O)(CC(=O)c2ccc3c(c2)OCCO3)c2ccccc21` (centres undefined) gave Anthrax LF prot 0.3, BoNT-A LC inh2 -0.2, Bead autofluor 3347, MazF activator -2.3, BoNT F protease -8.4 and DUSP3 inh -7.5.
For CCOC(=O)C1=C(C)NC(C)=C(C(=O)OC)C1c1ccco1 (centres undefined) the results were Anthrax LF prot -1.0, BoNT-A LC inh2 0.0, Bead autofluor 6678, MazF activator 6.3, BoNT F protease 12.2 and DUSP3 inh 5.1.
`Cc1cccc(NC(=O)c2cc(-c3cc(C)ccc3O)n[nH]2)c1` gave Anthrax LF prot 1.2, BoNT-A LC inh2 -3.7, Bead autofluor 3054, MazF activator -6.5, BoNT F protease 6.4 and DUSP3 inh 8.6.
N#Cc1c(NC(=O)c2cc(-n3cnnc3)ccc2Cl)sc2c1CCCC2 was read as Anthrax LF prot 1.0, BoNT-A LC inh2 0.7, Bead autofluor 2047, MazF activator -8.0, BoNT F protease 3.3 and DUSP3 inh 19.9.
Cc1ccc(C)c(NC(=O)CSc2nnc([C@@H](N)Cc3c[nH]c4ccccc34)o2)c1 was read as Anthrax LF prot -3.2, BoNT-A LC inh2 -4.3, Bead autofluor 24677*, MazF activator 2.6, BoNT F protease -12.3 and DUSP3 inh -0.8.
For Cc1nc(SCC(=O)c2ccc(F)c(F)c2)[nH]c(=O)c1Oc1ccc(F)cc1 the results were Anthrax LF prot 0.3, BoNT-A LC inh2 0.6, Bead autofluor 4182, MazF activator 1.5, BoNT F protease -7.5 and DUSP3 inh 2.6.
For FC(F)(F)/C(=N\P(=S)(N1CCOCC1)N1CCOCC1)N1CCOCC1 the results were Anthrax LF prot -8.7, BoNT-A LC inh2 inconclusive, Bead autofluor 17852*, MazF activator -2.6, BoNT F protease 13.2 and DUSP3 inh 2.9.
Screening Cc1ccc(Cl)cc1N1CCN(C(=O)C2CCC(=O)N2C(C)C)CC1 (centres undefined) returned Anthrax LF prot 3.2, BoNT-A LC inh2 -0.5, Bead autofluor 5512, MazF activator 6.9, BoNT F protease -1.0 and DUSP3 inh 3.9.
COC(=O)c1cc(Sc2c(Cl)cccc2Cl)ccn1 was read as Anthrax LF prot -4.2, BoNT-A LC inh2 0.2, Bead autofluor 3484, MazF activator -8.1, BoNT F protease 0.8 and DUSP3 inh 21.5.
COc1cccc2cc(C(=O)Nc3ccc(S(=O)(=O)NCC4CCCO4)cc3)c(=O)oc12 (centres undefined) was read as Anthrax LF prot -32.0, BoNT-A LC inh2 -24.5, Bead autofluor 24536*, MazF activator -3.0, BoNT F protease -117.8 and DUSP3 inh -11.0.
Screening COc1cc(SC)ccc1C(=O)N1CCN(c2ccccc2)CC1 returned Anthrax LF prot -1.5, BoNT-A LC inh2 -1.4, Bead autofluor 4772, MazF activator 2.2, BoNT F protease -0.6 and DUSP3 inh 10.3.
`CCCCN(C(=O)CSc1nnnn1C)C1CCS(=O)(=O)C1` (centres undefined) gave Anthrax LF prot -5.5, BoNT-A LC inh2 -0.5, Bead autofluor 3924, MazF activator 10.7 and BoNT F protease -0.7.
Screening O=C(O)/C=C1\NC(=O)c2ccccc21 returned Anthrax LF prot 1.4, BoNT-A LC inh2 -0.8, Bead autofluor 4999, MazF activator 2.5, BoNT F protease -22.0 and DUSP3 inh -12.1.
For CC1CCCN(c2ccc(C(=O)Nc3cccnc3)cc2[N+](=O)[O-])C1 (centres undefined) the results were Anthrax LF prot -5.6, BoNT-A LC inh2 -0.4, Bead autofluor 4276, MazF activator 9.9, BoNT F protease -2.2 and DUSP3 inh 52.5*.
CCOP(=O)(OCC)c1nc(/C=C/c2ccccc2)oc1NCc1ccc(OC)cc1 was read as Anthrax LF prot -13.8, BoNT-A LC inh2 -6.1, Bead autofluor 24914*, MazF activator 0.2, BoNT F protease -7.3 and DUSP3 inh 0.0.
`CCc1nc2cc(Cl)c(Cl)cc2[nH]1` gave Anthrax LF prot -0.8, BoNT-A LC inh2 inconclusive, Bead autofluor 23720*, MazF activator -11.8, BoNT F protease 1.3 and DUSP3 inh -8.3.
Screening O=C(CSC1=NCCS1)Nc1ccc(S(=O)(=O)N2CCCCCC2)cc1 returned Anthrax LF prot -1.4, BoNT-A LC inh2 0.9, Bead autofluor 23340*, MazF activator -6.3, BoNT F protease 1.4 and DUSP3 inh 28.0.
For CC(C)n1cc(/C=C2\NC(=O)N(c3cccc(Cl)c3)C2=O)c2ccccc21 the results were Anthrax LF prot -3.1, BoNT-A LC inh2 inconclusive, Bead autofluor 19627*, MazF activator 3.5, BoNT F protease -0.7 and DUSP3 inh 7.8.
Screening Cc1ccc(C(=O)NC(C)c2ccccc2)o1 (centres undefined) returned Anthrax LF prot -5.4, BoNT-A LC inh2 1.5, Bead autofluor 22061*, MazF activator 2.3, BoNT F protease 2.8 and DUSP3 inh -4.8.
`Cc1ccnc2nc(C(=O)OCC(=O)NCCc3ccc(Cl)cc3)nn12` gave Anthrax LF prot 1.4, BoNT-A LC inh2 -0.8, Bead autofluor 7745, MazF activator 9.4, BoNT F protease -10.0 and DUSP3 inh 4.0.
For CCCCN(C(=O)C1CC(=O)N(c2ccc3c(c2)OCCO3)C1)c1c(N)n(CCCC)c(=O)[nH]c1=O (centres undefined) the results were Anthrax LF prot -4.6, BoNT-A LC inh2 0.3, Bead autofluor 4499, MazF activator -0.7 and BoNT F protease -3.2.
O=C(c1ccccc1)c1ccc2nc(-c3ccco3)c(-c3ccco3)nc2c1 was read as Anthrax LF prot 14.8, BoNT-A LC inh2 42.5*, Bead autofluor 3903, MazF activator -4.7, BoNT F protease -8.6 and DUSP3 inh 18.2.
O=C1c2cccnc2C(=O)N1Cc1ccc(F)cc1 was read as Anthrax LF prot -9.4, BoNT-A LC inh2 2.6, Bead autofluor 21659*, MazF activator 3.2, BoNT F protease 3.0 and DUSP3 inh 31.6.
`Cn1c(/C=C/c2ccccc2[N+](=O)[O-])nc2ccccc2c1=O` gave Anthrax LF prot 2.2, BoNT-A LC inh2 2.1, Bead autofluor 3076, MazF activator 232.7*, BoNT F protease 8.4 and DUSP3 inh 30.3.
For COc1ccc(-c2nnn(CC(=O)N(Cc3ccccc3Cl)C(C(=O)NCC3CCCO3)c3ccco3)n2)cc1 (centres undefined) the results were Anthrax LF prot 0.5, BoNT-A LC inh2 1.7, Bead autofluor 20046*, MazF activator -7.1, BoNT F protease 1.7 and DUSP3 inh 30.2.
Cc1ccc(C(=O)Nc2ccc3c(c2)nc2n3CCSC2)cc1 was read as Anthrax LF prot 5.2, BoNT-A LC inh2 1.7, Bead autofluor 23988*, MazF activator -5.2, BoNT F protease 3.5 and DUSP3 inh 10.2.
`CCn1ncc(C(=O)Nc2cc(C)on2)c1C` gave Anthrax LF prot -6.2, BoNT-A LC inh2 0.9, Bead autofluor 21849*, MazF activator -3.2, BoNT F protease -1.4 and DUSP3 inh 23.1.
